From PubChem BioAssay (Tox21)
Results filed as inconclusive are left out. Active and inactive are the calls of the source. Unless noted, the call rests on the fitted dose curve; in most records, active means well fitted curve in the direction sought with a large enough effect in the repeat runs; inconclusive means weak or mixed curves; inactive means no such curve, though single readings can be large; an effect the other way counts as inactive or inconclusive.

What was measured:
[1] = qHTS assay for small molecules that induce genotoxicity in human embryonic kidney cells expressing luciferase-tagged ATAD5 (AID 651632); further: nearly all actives have a fitted effect of over 15% in size
Summary of the method: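 A rise in luciferase signal from ATAD5-tagged HEK293T cells marks genetic stress. Cells were exposed to compounds for 16 hr at 37C, 5% CO2, then luciferase was quantified after a 30 min room-temperature incubation with Amplite.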

[2] = qHTS assay for small molecule agonists of the p53 signaling pathway - cell viability (AID 651633; calls by dose curve;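 further: p53RE-bla HCT reporter cells with a stable beta-lactamase p53 reporter; series mostly up to about 83 µM; nearly all actives have a fitted effect of over 30% in size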)
Summary of the method: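 p53RE-bla cells, seeded at 4,000 per well and rested 5 h at 37 C/5% CO2, received compounds in DMSO for 16 h at 37 C. CellTiter-Glo was then added, and luminescence was read after 30 min at room temperature to gauge cytotoxicity.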

[3] = qHTS assay for small molecules that induce genotoxicity in human embryonic kidney cells expressing luciferase-tagged ATAD5 - cell viability (AID 651634; calls by dose curve; further: nearly all actives have a fitted effect of over 25% in size)
Summary of the method: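 Cytotoxicity counter-readout: after 15.5 hr compound treatment at 37C, live-cell protease activity in ATAD5-luciferase HEK293T cells measured by CellTiter-Fluor fluorescence, 30 min development at 37C.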

[4] = qHTS assay for small molecule disruptors of the mitochondrial membrane potential - cell viability (AID 720634; calls by dose curve;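 further: human HepG2 liver cancer cells; series mostly up to about 83 µM; nearly all actives have a fitted effect of over 20% in size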)
Summary of the method: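 Cytotoxicity was quantified from ATP content by CellTiter-Glo luminescence in the same wells as the MMP dye read-out. HepG2 (2,000 cells/well) were plated overnight and exposed to compounds for 1 hr at 37 C.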

[5] = qHTS assay to test for compound auto fluorescence at 590 nm (red) in HepG2 cells (AID 720674)
Summary of the method: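 Compound auto-fluorescence is scored relative to Rose Bengal sodium, measured at 540/590 nm in live HepG2 cultures after 1 hr compound contact (37 C, 5% CO2).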

[6] = qHTS assay to test for compound auto fluorescence at 535 nm (green) in HepG2 cells (AID 720675)
[7] = qHTS assay to test for compound auto fluorescence at 590 nm (red) in HEK293 cells (AID 720679)
Summary of the method: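 Red-channel autofluorescence (Ex/Em 540/590 nm; Rose Bengal sodium reference) was measured after overnight 37C, 5% CO2 exposure of attached HEK293 cells, 2,000 per well in medium with 10% dialyzed FBS.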

[8] = qHTS assay to test for compound auto fluorescence at 535 nm (green) in HEK293 cells (AID 720680)
[9] = qHTS assay to test for compound auto fluorescence at 460 nm (blue) in HEK293 cell free culture (AID 720681)
Summary of the method: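 Test compounds were pinned into cell-free culture medium (DMEM with 10% FBS) and fluorescence was read directly at Ex/Em 405/460 nm. Signals were expressed as fluorescence equivalents of triamterene, with DMSO vehicle as control.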

[10] = qHTS assay to test for compound auto fluorescence at 535 nm (green) in HEK293 cell free culture (AID 720682)
Summary of the method: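 Green-channel intensity (Ex/Em 485/535 nm) was recorded from compound-treated wells containing only DMEM with 10% FBS. Fluorescein provided the equivalency standard.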

[11] = qHTS assay to test for compound auto fluorescence at 590 nm (red) in HEK293 cell free culture (AID 720683)
Summary of the method: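 Tox21 10K library compounds were pinned into cell-free DMEM with 10% FBS and fluorescence was read at excitation 540 nm. Activity is expressed as Rose Bengal sodium equivalency.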

[12] = qHTS assay to test for compound auto fluorescence at 460 nm (blue) in HepG2 cell free culture (AID 720685)
Summary of the method: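 Cell-free plates of MEM plus 10% FBS received 23 nL compound or DMSO vehicle; blue-channel (405/460 nm) intensity scored against triamterene as reference fluorophore.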

[13] = qHTS assay to test for compound auto fluorescence at 535 nm (green) in HepG2 cell free culture (AID 720686)
[14] = qHTS assay to test for compound auto fluorescence at 460 nm (blue) in HepG2 cells (AID 720687)
Summary of the method: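 Cells (2,000/well in MEM with 10% FBS) attached overnight at 37 C, then were exposed to compound or DMSO for 1 hr at 37 C, 5% CO2. Fluorescence read at Ex/Em 405/460 nm, expressed as triamterene-equivalent signal.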

[15] = qHTS assay to test for compound auto fluorescence at 460 nm (blue) in HEK293 cells (AID 720678)
Summary of the method: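 Blue-channel (Ex/Em 405/460 nm) intensity measured in HEK293 cultures after overnight compound exposure at 37C; signal expressed relative to triamterene. Cells plated 2,000 per well in 10% dialyzed FBS medium and allowed 4-5 hr to attach.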

[16] = qHTS assay to test for compound auto fluorescence at 590 nm (red) in HepG2 cell free culture (AID 720684)
Summary of the method: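 Readout: intrinsic compound fluorescence at 590 nm emission after 540 nm excitation, scaled to Rose Bengal sodium. Matrix was cell-free MEM with 10% FBS; DMSO vehicle wells served as control.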

[17] = biological target: Glucocorticoid receptor (Homo sapiens) (UniProt P04150); experiment: qHTS assay to identify small molecule agonists of the glucocorticoid receptor (GR) signaling pathway (AID 720691; active means well fitted activation curve with a large enough effect in the signal ratio in the repeat runs, not every such curve was filed as active; the % refers to the signal ratio)
Chain of Glucocorticoid receptor (Homo sapiens) (P04150 whole entry, looked up): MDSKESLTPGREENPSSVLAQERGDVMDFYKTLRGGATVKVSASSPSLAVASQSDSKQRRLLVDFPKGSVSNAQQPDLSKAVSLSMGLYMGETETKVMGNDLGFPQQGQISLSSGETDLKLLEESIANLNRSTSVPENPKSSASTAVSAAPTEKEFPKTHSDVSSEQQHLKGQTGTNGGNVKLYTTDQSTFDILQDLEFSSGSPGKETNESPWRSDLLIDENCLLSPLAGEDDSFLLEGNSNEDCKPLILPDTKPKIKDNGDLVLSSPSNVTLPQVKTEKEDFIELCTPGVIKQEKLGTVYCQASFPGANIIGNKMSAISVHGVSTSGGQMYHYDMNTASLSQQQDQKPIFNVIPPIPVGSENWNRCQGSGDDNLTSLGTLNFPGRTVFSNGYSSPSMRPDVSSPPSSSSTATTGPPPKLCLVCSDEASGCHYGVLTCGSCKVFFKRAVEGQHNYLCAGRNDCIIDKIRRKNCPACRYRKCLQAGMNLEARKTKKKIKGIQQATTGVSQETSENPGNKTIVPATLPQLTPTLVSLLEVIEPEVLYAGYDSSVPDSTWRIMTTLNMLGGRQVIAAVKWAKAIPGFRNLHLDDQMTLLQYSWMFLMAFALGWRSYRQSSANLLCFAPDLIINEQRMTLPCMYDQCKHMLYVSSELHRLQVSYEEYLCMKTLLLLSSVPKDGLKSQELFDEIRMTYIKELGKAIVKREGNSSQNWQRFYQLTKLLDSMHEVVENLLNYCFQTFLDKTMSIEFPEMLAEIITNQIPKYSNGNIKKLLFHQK
Summary of the method: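 Agonist-mode qHTS in HeLa cells stably expressing a glucocorticoid-response-element beta-lactamase reporter. Fluorescence intensity read with FRET substrate (2 h, room temperature) after 18 h compound treatment at 37 C.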

[18] = qHTS assay for small molecule disruptors of the mitochondrial membrane potential (AID 720635)
Summary of the method: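 HepG2 cells (2,000/well) attached overnight at 37C, then took compound for 1 hr at 37C, 5% CO2. Mito-MPS dye was added for 30 min; fluorescence was read at 490/535 nm (monomers) and 540/590 nm (aggregates).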

[19] = biological target: Glucocorticoid receptor (Homo sapiens) (UniProt P04150); experiment: qHTS assay to identify small molecule antagonists of the glucocorticoid receptor (GR) signaling pathway (AID 720692; active means well fitted inhibition curve with a large enough effect in the signal ratio in the repeat runs, not every such curve was filed as active; the % refers to the signal ratio)
Summary of the method: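 Inhibition of dexamethasone-driven (5 nM final) beta-lactamase expression was measured in GRE-reporter HeLa cells over 18 h at 37C. Fluorescence was read after 2 h with the B/G FRET substrate at room temperature.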
On the % scale 0 is the no-effect control and ±100 the full control effect.

CC(=O)OCC(=O)[C@@]1(O)[C@H](C)C[C@H]2[C@@H]3CCC4=CC(=O)C=C[C@]4(C)[C@@]3(F)[C@@H](O)C[C@@]21C
inactive: Potency [1] | Potency [2] | Potency [3] | outcome [4] | outcome [5] | outcome [6] | outcome [7] | outcome [8] | outcome [9] | outcome [10] | outcome [11] | outcome [12] | outcome [13] | outcome [14]

[Ca+2]
inactive: Potency [1] | Potency [3] | outcome [5] | outcome [6] | outcome [15] | outcome [7] | outcome [8] | outcome [9] | outcome [10] | outcome [11] | outcome [16] | outcome [13] | outcome [14] | Potency [17]

Cc1c(N)c(=O)n(-c2ccccc2)n1C
inactive: Potency [2] | Potency [3] | outcome [4] | Potency [18] | fluorescence, relative to Rose Bengal [5] -0.0352% [at 18.6 µM] | fluorescence, % of fluorescein control [6] 0.0089% [at 18.6 µM] | fluorescence, % of triamterene [15] 0.0036% [at 18.6 µM] | fluorescence, % of fluorescent control [7] 0.258% [at 18.6 µM] | fluorescence, % of fluorescein [8] -0.0771% [at 18.6 µM] | fluorescence, % of fluorescent control [9] 0.0935% [at 18.6 µM] | activity change [10] -0.102% [at 18.6 µM] | fluorescence, % of fluorescent control [11] 0.419% [at 18.6 µM] | fluorescence, % of Rose Bengal [16] 0.0086% [at 18.6 µM] | fluorescence, % of fluorescent control [12] -0.0617% [at 18.6 µM] | fluorescence, % of fluorescein control [13] -0.0689% [at 18.6 µM] | fluorescence, % of fluorescent control [14] -0.0556% [at 18.6 µM] | Potency [17] | Potency [19]

CN1C(C)(C)CC(O)CC1(C)C
inactive: Potency [1] | Potency [2] | Potency [3] | Potency [18] | outcome [5] | outcome [6] | outcome [15] | outcome [7] | outcome [8] | outcome [9] | outcome [10] | outcome [11] | outcome [16] | outcome [12] | outcome [13] | outcome [14]

CCN1C=CN(C)C1C (stereo not drawn)
inactive: Potency [1] | Potency [2] | Potency [3] | outcome [4] | outcome [5] | outcome [6] | outcome [15] | outcome [7] | outcome [8] | outcome [9] | outcome [11] | outcome [16] | outcome [13] | outcome [14]

CCOCC(C)O (stereo not drawn)
inactive: Potency [1] | Potency [2] | Potency [3] | outcome [5] | outcome [6] | outcome [15] | outcome [7] | outcome [8] | outcome [9] | outcome [11] | outcome [16] | outcome [12] | outcome [13] | outcome [14] | Potency [19]

COc1cccc(OC)c1C(=O)N[C@@H]1C(=O)N2[C@@H]1SC(C)(C)[C@@H]2C(=O)O
inactive: Potency [1] | Potency [2] | Potency [3] | Potency [18] | outcome [5] | outcome [6] | outcome [15] | outcome [7] | outcome [8] | outcome [9] | outcome [10] | outcome [11] | outcome [12] | outcome [13] | outcome [14] | Potency [17] | Potency [19]
